# Assay results published in PubChem BioAssay AID1347383 (Zoeller Lab, School of Medicine, Boston University, 2020).
# Active and inactive are the calls of the source.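 Rule for the calls: active = cell survival after UV exposure 2 SD above solvent-only control wells at 10 µM, confirmed on one or two repeats; inactive = the rest.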
# Test: cell survival after pyrene fatty acid photosensitization – ZR-82 cells, Analyticon library, screen 2, phospholipid biosynthesis inhibitor project, primary screen (AID 1347383);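 note: survival reflects blocked phospholipid synthesis cutting uptake of the phototoxic fatty acid; compound and fatty acid exposure 3 h then viability read next day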
# Conditions: ZR-82 CHO cells, pyrene-fatty acid UV killing, CellTiter Blue; at 10 µM; peroxisome-deficient CHO-K1 variant; with DGAT-1, DGAT-2 and ACAT inhibitors
row,Compound,outcome
1,CCCCCC1CC(O)CC(=O)O1 (stereo not drawn),inactive
2,COc1ccc(/C=C/C(=O)O)cc1O,inactive
3,COc1c(OC)c2occc2c2oc(=O)ccc12,inactive
4,CC(=O)OC/C(=C/C(=O)O)CC[C@@H]1C(C=O)=CC[C@@H]2C(C)(C)CCC[C@@]12C,inactive
5,O=C1c2c(O)cc(O)cc2OC(c2cc(O)c(O)c(O)c2)C1O (stereo not drawn),inactive
6,C=C(C)C(O)Cc1c(O)cc(CCc2ccccc2)c(CC=C(C)C)c1O (stereo not drawn),inactive
7,O=C(O)CCC(=O)Cc1ccccc1,inactive
8,O=C(O)c1cc(O)c2c(c1)C(=O)c1cc(O)cc(O)c1C2=O,inactive
9,COc1ccc(-c2coc3cc(O)ccc3c2=O)cc1O,inactive
10,O=C(NC(CO)Cc1ccccc1)c1ccccc1 (stereo not drawn),inactive
11,CC(C)=CCn1cnc(=N)c2[nH]cnc21,inactive
12,C=C[C@H]1CN2CC[C@H]1C[C@@H]2C(O)c1ccnc2ccc(OC)cc12 (stereo partly drawn),inactive
13,C[C@H](O)c1nc2ccccc2c(=O)[nH]1,inactive
14,C=C1C(=O)O[C@@H]2C=C(C)[C@@H]3CC[C@@](C)(O)[C@@H]3C[C@H]12,inactive
15,Cc1cc(O)c2c3c(c(O)c4c(c13)OC(C)C4(C)C)C(=O)O2 (stereo not drawn),inactive
16,OC1C(O)C(O)C(O)C(O)C1O (stereo not drawn),inactive
17,CC(Cc1ccc(O)c(O)c1)C(C)Cc1ccc(O)c(O)c1 (stereo not drawn),inactive
18,C=C(C(=O)O)C(CCCCCC)C(=O)O (stereo not drawn),inactive
19,COc1c(C)c2c(c(O)c1C/C=C(\C)C(O)CC(=O)O)C(=O)OC2 (stereo not drawn),inactive
20,C=C1CCC2[C@@](C)(CO)CCC[C@]2(C)[C@H]1CC/C(C)=C/CO (stereo partly drawn),inactive
21,COc1cc(CC(C)C(C)Cc2ccc(O)c(O)c2)ccc1O (stereo not drawn),inactive
22,COC1C(=O)CCC2(CO2)C1(O)C1(C)OC1CC=C(C)C (stereo not drawn),inactive
23,COc1c(O)cc2c3c1COc1cc(O)cc(c1-3)CC2,inactive
24,O=C1CCC(=O)NCCCCCN(O)C(=O)CCC(=O)NCCCCCN(O)C(=O)CCC(=O)NCCCCCN1,inactive
25,N#CC(OC(=O)c1ccccc1)c1ccccc1 (stereo not drawn),inactive
26,C/C=C/c1ccc2oc(-c3ccc(O)c(OC)c3)c(C)c2c1,inactive
27,Oc1cc(O)c2c(c1)O[C@H](c1ccc(O)c(O)c1)[C@H](O)C2,inactive

row,Compound,outcome
1,NC(=O)c1c[nH]c(Cc2ccccc2)cc1=O,inactive
2,CCCCCCCC(O)/C=C\C(O)CCC(O)CCCC(=O)O (stereo not drawn),inactive
3,C=CC(C)(C)c1cc2cc3c(cc2oc1=O)OC(C(C)(C)OC(C)=O)C3 (stereo not drawn),inactive
4,CCC(C)C(=O)OC1CC(C)C=C2C=CC(C)C(CCC(O)CC(O)CC(=O)O)C21 (stereo not drawn),inactive
5,CC(C)(O)[C@@H]1Cc2cc3ccc(=O)oc3cc2O1,inactive
6,COc1ccc(-c2coc3cc(O)cc(O)c3c2=O)cc1,inactive
7,CCC(=O)C1OC(O)(CCC2=CCOC2=O)C2(C)CCCC(C)(C)C12 (stereo not drawn),inactive
8,CCC(C)C(=O)OC1CCC=C2C=CC(C)C(CCC(O)CC(O)CC(=O)OC)C21 (stereo not drawn),inactive
9,C=C1[C@H]2CC[C@H](C(=O)O)[C@@]23CC[C@H](C3)C1(C)C,inactive
10,CC1(C)C=Cc2c(c3ccccc3[nH]c2=O)O1,inactive
11,O=C(CCc1ccc(O)cc1)c1c(O)cc(O)cc1O,inactive
12,COc1c(O)ccc2c1C(=O)c1ccccc1C2=O,inactive
13,O=C(/C=C(O)/C=C/c1ccc(O)cc1)/C=C/c1ccc(O)cc1,inactive
14,OC1c2ccccc2-c2c3c(cc4c2C1NCC4)OCO3 (stereo not drawn),inactive
15,OC[C@H]1O[C@@H](Oc2ccccc2)[C@H](O)[C@@H](O)[C@@H]1O,inactive
16,CC(C)CC(O)C(=O)NC(C)C(=O)NC(CC(C)C)C(=O)NCCCC(=O)O (stereo not drawn),inactive
17,O=C1OCC(c2ccccc2)=C1Cc1ccccc1,inactive
18,CC(=O)NC1C=CC(CCC(NC(C)=O)C(=O)O)C=C1 (stereo not drawn),inactive
19,CC[C@H](C)/C=C(C)/C=C/C1=CC2=CC(=O)[C@]3(C)OC(=O)[C@@H](C(C)=O)[C@@H]3C2=CO1,inactive
20,CC1Cc2cc(O)c(O)cc2C(c2ccc(O)c(O)c2)C1C (stereo not drawn),inactive
21,CCCCc1c(CC=C(C)C)[nH]c(=O)c(C)c1O,inactive
22,COc1cc(O)cc2occ(-c3ccc(O)cc3O)c(=O)c12,inactive
23,COc1cc(OC)c2c(c1Cl)OC1(C(=O)C=C(O)C=C1C)C2=O (stereo not drawn),inactive
24,CC(O)C(O)c1ccc(OC(C)C(O)c2ccc(O)cc2)cc1 (stereo not drawn),inactive
25,CC(=O)CCCCCCc1ccc2c(c1)OCO2,inactive
26,CCC(C)C1NC(=O)C(Cc2ccccc2)NC(=O)C(CCCCCC(=O)C(O)CO)NC(=O)C2CCCCN2C1=O (stereo not drawn),inactive
